Shown are actives, neighbours in structure and some others; about 12% of the full set was active somewhere.
Sfp inh: Sfp phosphopantetheinyl transferase inhibition | Q9F4F7 | Biochemical Sfp PPTase activity, qHTS | Potency, µM, without a hit: largest response in the series, negative = inhibition, actives largely listed as inhibitors | 3.5% of 310,000 active;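 note: the enzyme is Sfp with the accession as filed and its product quenches rhodamine fluorescence; 0% = enzyme reaction without inhibitor and -100% = no enzyme wells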
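After 15 min at room temperature with compound, 15 nM Sfp received 5 uM rhodamine-CoA plus 12.5 uM BHQ-2-ybbR (50 mM Hepes pH 7.6, 10 mM MgCl2). Rate came from the fluorescence difference over 30 min, ex 525/em 598 nm.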
PLK1 PBD block: blocks phosphopeptide binding to human PLK1 polo-box domain; P53350; Plk1 PBD binding of FITC phosphopeptide, fluorescence polarization; Potency, µM, without a hit: max response, negative = inhibition, hits mostly inhibitors; 2.8% of 360,000 active; note: series mostly up to about 57 µM; % is set by controls: 0 for no effect and ±100 for the full control effect; nearly all actives have a fitted effect of over 65% in size
G9a block: blocks human histone lysine methyltransferase G9a; Q96KQ7; Potency, µM (top dose mostly 102 µM), without a hit: at the top dose activity, negative = inhibition, usual class: inhibitors; AID 504332; G9a H3K9 monomethylation, AlphaScreen, 2 h; 8.8% of 350,000 active; note: % is set by controls: 0 for no effect and ±100 for the full control effect; nearly all actives have a fitted effect of over 75% in size
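Quantitative HTS format: methyltransferase activity on a biotin-tagged H3K9 peptide is measured by AlphaScreen, using a rabbit anti-monomethyl-H3K9 antibody with streptavidin donor and anti-IgG acceptor beads. Final levels are 20 nM enzyme, 500 nM peptide, 20 uM SAM; 2 h RT.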
JMJD2A Tudor: blocks the human JMJD2A Tudor domain | AlphaScreen JMJD2A-Tudor / H3K4me3 peptide binding | Potency, µM (titrated, usually from 114 µM), inactives show at the highest dose activity change, negative = inhibition, most hits filed as inhibitors | 4.4% of 390,000 active | AID 504339; note: % is set by controls: 0 for no effect and ±100 for the full control effect; nearly all actives have a fitted effect of over 50% in size
BAZ2B inh: inhibitors of human BAZ2B bromodomain; Q9UIF8; AlphaScreen BAZ2B-H3K14Ac peptide displacement; Potency, µM (highest dose often 114 µM), inactives show top-dose activity change, negative = inhibition, most hits filed as inhibitors; 4.4% of 360,000 active; AID 504333; note: % is set by controls: 0 for no effect and ±100 for the full control effect; nearly all actives have a fitted effect of over 60% in size
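BAZ2B (50 nM) with biotin-H3(5-23)K14Ac peptide (50 nM) in PBS pH 7.4, 0.01% Tween-20, preformed 30 min, then compound 30 min at room temperature; top concentration 110uM. AlphaScreen streptavidin donor/nickel chelate acceptor beads (10 ug/mL final), 20 min dark, signal read.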
HP1b binding inh: blocks HP1-beta chromodomain binding to methylated histone tails; AlphaScreen HP1-beta / biotin-H3K9me3 peptide binding; AID 540317; 0.56% of 390,000 active; P83916; Potency, µM (doses to about 114 µM), for inactives: at the top dose activity change, negative = inhibition, usual class: inhibitors; note: nearly all actives have a fitted effect of over 70% in size
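HP1-beta protein (50 nM final) preincubated 30 min at room temperature with biotinylated H3(1-18)K9me3 peptide (50 nM) in PBS pH 7.4, 0.01% Tween-20, then compound added for 30 min. AlphaScreen streptavidin donor/nickel chelate acceptor beads (10 ug/mL final), 30 min dark, luminescence read.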
An asterisk follows results filed as active; ? = inconclusive; . = no result shown; ! = not confirmed by another sample; [ ] = dose if it differs, or a comment. Calls come from the whole dose curve; as a rule, active = well fitted curve in the direction sought with a large enough effect; inconclusive = small, poorly fitted or top-dose-only effect, or another doubt; inactive = no such curve, though single readings can be large; an effect the other way counts as inactive or inconclusive. Potency is the fitted concentration of half-maximal effect.

SMILES	Sfp inh	PLK1 PBD block	G9a block	JMJD2A Tudor	BAZ2B inh	HP1b binding inh
CC(C)COP(=O)(c1ccc(N(C)C)cc1)C(O)c1ccc(N(C)C)cc1 (stereo not given)	9.8%	5.2%	39.8µM*	?	-36.3%	1.1%
CCCC(c1nnnn1C(C)(C)CC)N1CCN(C(=O)c2ccco2)CC1 (stereo not given)	-12.2%	-6.9%	89.1µM*	-28.4%	-8.0%	6.0%
COc1ccccc1C(CCN(Cc1ccccc1)C(C)=O)c1ccco1 (stereo not given)	56.2µM*	-16.6%	20.7%[12.7 µM]	-22.3%	?	25.2%
COc1ccc(-c2ccc(/C=N/N3C(=O)C4C5C=CC(C6CC56)C4C3=O)o2)c([N+](=O)[O-])c1 (stereo not given)	7.9%	1.6%	?	?	?	-17.7%
c1ccc(-c2ccc(OCCCn3cncn3)cc2)cc1	-25.0%	-13.7%	?	-13.7%[11.4 µM]	56.2µM*	?
Cc1ccc(N2C(=O)c3cccc4c(N)ccc(c34)C2=O)c2cccnc12	9.8%	34.9%	?	?	-14.4%	-5.3%
COc1ccc(CCNC(=O)Nc2nc(C(N)C3CCCCC3)cs2)cc1OC (stereo not given)	.	-10.4%	.	.	.	.
NCCc1nnc(SCC(=O)Nc2cccc(Cl)c2)o1	8.8%	-17.1%	50.1µM*	-22.2%	?	15.1%
CCCCC/C=C\CC(O)/C=C/c1cccc(CC(O)CCCCO)n1 (stereo not given)	28.4%	.	16.8µM*!	.	.	.
OCC(O)CS (stereo not given)	15.4%	.	18.9%[59 µM]	.	.	.
CC(C)c1ccc(C2Sc3ccccc3NC3=C2C(=O)c2ccccc23)cc1 (stereo not given)	.	.	?	11.2µM*	8.91µM*	?
CCOc1ccc(Nc2nc(N)nc(CN3CCN(c4ccccc4F)CC3)n2)cc1	5.2%	-21.3%	?	?	56.2µM*	10.6%
CC(C)n1c(=O)c2ccccc2n1C(=O)c1ccccc1	.	-4.4%	.	.	.	.

High-throughput results: PubChem BioAssay, National Center for Advancing Translational Sciences (NCATS)
